# Laboratory results from PubChem BioAssay (NCI).
# About 79,000 compounds went through this panel and 15% of them were active in at least one assay; those are over-represented in the sample as a whole. Unmarked numbers belong to inactive results. Active and inactive are the calls of the source. Cut-off read from the data, not from the text of the source: active = growth inhibition above about 70%; inactive = the rest. Where a SMILES comes first, the peptide text is derived from it. The star is where a group is joined. Cbz = O=C(OCc1ccccc1)*; OBn = c1ccc(CO*)cc1
# Columns and labels:
# [1] = NCI Yeast Anticancer Drug Screen. Data for the rad50 strain (AID 155);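 note: 0% = growth of vehicle-only cultures of the same strain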; conditions: S. cerevisiae rad50 strain growth inhibition, hits give high values; at 50.0 µM unless noted
# Summary of the method: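 A DNA repair-deficient yeast mutant serves as the test organism; compound-induced growth inhibition is calculated against vehicle-treated cells.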
# [2] = NCI Yeast Anticancer Drug Screen. Data for the mec2-1 strain (AID 157); conditions: S. cerevisiae mec2-1 strain, hits give high values; at 50.0 µM unless noted
# Summary of the method: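 Readout is yeast growth inhibition, normalised to vehicle-treated controls, in the mec2-1 strain exposed to compound.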
# [3] = NCI Yeast Anticancer Drug Screen. Data for the sgs1 mgt1 strain (AID 161);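 note: 0% = growth of cultures given vehicle only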; conditions: S. cerevisiae sgs1 mgt1 strain, hits give high values; at 50.0 µM unless noted
# Summary of the method: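 Growth of a repair-deficient yeast mutant was monitored after compound treatment and expressed as inhibition relative to vehicle-treated cultures.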
# [4] = NCI Yeast Anticancer Drug Screen. Data for the cln2 rad14 strain (AID 165);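 note: 0% = growth equal to vehicle treated cultures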; conditions: S. cerevisiae cln2 rad14 strain, hits give high values; at 50.0 µM unless noted
# Summary of the method: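 Relative to vehicle controls, growth inhibition of compound-treated cln2 rad14 yeast was recorded.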
# [5] = NCI Yeast Anticancer Drug Screen. Data for the bub3 strain (AID 167); conditions: S. cerevisiae bub3 mutant strain, hits give high values; at 50.0 µM unless noted
# Summary of the method: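 Inhibition values come from growth of compound-treated mutant yeast normalised to vehicle-treated controls.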
# [6] = NCI Yeast Anticancer Drug Screen. Data for the mlh1 rad18 strain (AID 175); conditions: S. cerevisiae mlh1 rad18 strain growth inhibition, hits give high values; at 50.0 µM unless noted
# Summary of the method: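 Test agents were incubated with a yeast strain of defined genotype (DNA damage repair defect). Inhibition of growth was derived by comparison with vehicle-exposed cultures.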
SMILES,growth inhibition [1],growth inhibition [2],growth inhibition [3],growth inhibition [4],growth inhibition [5],growth inhibition [6] [%]
CCC(=O)OC(CCC1CCCO1)CCC1CCCO1 (stereo not given),11.5%,12.2%,3.75%,12.4%,22.9%,-3.55
CCC(=N\NC(=S)NCCN(C)C)/C(C)=N/NC(=S)NCCN(C)C,57%,13.2%,52.2%,4.95%,16.5%,54.9
CCCOC(=O)CCCC(=O)N(C(C)C)C(C)C,-12.3%,-2.7%,12.2%,-29.5%,21.9%,4.65
CC(C)C(=O)Nc1ccc(S(=O)(=O)Nc2ccc(N)cc2O)cc1,-6.8%,6.6%,25.1%,1.25%,20.1%,-0.75
CCCCCCCCCCCCCCCCCCOc1ccccn1,-9.8%,-32.1%,-9.75%,2.55%,-17.9%,3.25
COc1cc(C2c3cc4c(cc3OC(NN=C(C)C)C2C)OCO4)cc(OC)c1O (stereo not given),14.2%,1.7%,9.65%,4.5%,12.8%,10.9
COC(=O)C(Cc1ccccc1)N=Cc1c(O)c(O)c(C(C)C)c2cc(C)c(-c3c(C)cc4c(C(C)C)c(O)c(O)c(C=NC(Cc5ccccc5)C(=O)OC)c4c3O)c(O)c12 (stereo not given),19.7%,9.7%,11.7%,17.1%,16.1%,4.75
CCOc1cc(C=O)c2c(ccc3ccc(OC)c(OC)c32)c1OC,86.5% (active),90.8% (active),84.7% (active),83.5% (active),82.4% (active),-11.8
CC1/C(=N\O)CC2C3(C)CCC2(C(C)C(=O)O)C(=O)C13 (stereo not given),4.75%,9.1%,2.2%,8.55%,8.9%,20.6
O=COCCCOCCCOc1ccccc1,14.3%,-11.8%,-9.35%,-37.4%,-5.6%,28.4
CCCCCCCC(=O)C1C(=O)OC(C)(C)OC1=O,9.65%,-6.45%,-7.85%,9.65%,-0.5%,-7.15
CCCCNC(=O)/C=C/C(=O)NCCCC,11.5%,1.95%,-0.9%,-36.4%,-7.35%,-1.5
CC/C=C/C(=O)CC(O)(C(F)(F)F)C(F)(F)F,-30.9%,9.1%,12.5%,-20.9%,-29.8%,-20.8
Fc1ccc2c(c1)SC1Oc3ccccc3-c3c1c-2nn3-c1ccccc1 (stereo not given),-5.45%,-7.45%,-17.4%,8.8%,-11.1%,-2.6
CCOC(=O)C(Sc1ccc(C)cc1)C(Sc1ccc(C)cc1)C(=O)OCC (stereo not given),0.6%,-6.6%,11.2%,-17.3%,-0.3%,-0.75
O=NN1C(c2ccccc2)CNC(=O)CC1c1ccccc1 (stereo not given),-27%,-1.4%,-1.65%,-8%,20.6%,-18.2
COC(=O)C(Cc1ccc(O)cc1)NC(=O)C(CC(=O)OCc1ccccc1)NC(=O)OCc1ccccc1 (stereo not given) (Cbz-Asp(OBn)-Tyr-OMe; configuration not given here),-11.3%,-5.95%,-0.7%,-3.45%,-21.4%,0.55
COc1cc(C)cc2c1C(C)(C)CCC2(C)C,5.4%,-24.6%,-5.8%,-7.15%,16%,-0.65
CCOC(=O)C1(Cc2ccccc2)Cc2cc3c(cc2C1)CCC3,-23.1%,-50.5%,-23.7%,-3.5%,2.6%,-2.5
COc1ccccc1/C=C1\SC(=S)NC1=O,-44.6%,-36.9%,-38.2%,-14.6%,-17.8%,-40.1

SMILES,growth inhibition [1],growth inhibition [2],growth inhibition [3],growth inhibition [4],growth inhibition [5],growth inhibition [6] [%]
Cc1cc(=O)c2c(o1)C(=O)c1occc1C2=O,-9.5%,-34.5%,-3.9%,5.85%,-6.1%,-13
O=S(=O)(Cl)c1ccc(Cl)cc1,-4.6%,13.1%,6.8%,1.5%,-16.6%,-7.25
CCCCCC(=O)OCCSCCOC(=O)CCCCC,4.55%,1.3%,-5.85%,-39.1%,10.8%,0.2
CC(=O)Oc1cc(C)c(OC(C)=O)c2ccccc12,-6.6%,17.7%,4.45%,-1.3%,10.3%,4.1
N#CC(C#N)=C1SC(=Nc2ccccc2)C(=Nc2ccccc2)N1c1ccccc1,11.6%,6.05%,19.2%,7.1%,21.6%,16.4
COc1cccc(N)c1N,21.4%,-15.2%,-3.6%,4.6%,-16.9%,-9.2
Cc1ccc(S(=O)(=O)N2C(=O)CCC2C(=O)O)cc1 (stereo not given),-0.95%,-5.65%,10.6%,-17.1%,2.2%,2.7
O=C1CCCCC(=O)Nc2ccccc2N1,-22.2%,-15.8%,-6.85%,0.9%,-4.9%,-20.8
O=CC(=O)C(O)C(O)C(O)CO (stereo not given),9.5%,22.9%,26.2%,-0.05%,-4.95%,19.4
Cn1nc2ccc3nccc(N4CCN(CCO)CC4)c3c2n1,-25.6%,-6.9%,-21.6%,-17.1%,-8.45%,-15
Nc1ccc(N=Nc2c(S(=O)(=O)O)cc3ccccc3c2S(=O)(=O)O)cc1,-23%,-30.4%,-38.2%,-18.3%,-46.5%,-27.6
CC(=O)CCCCC(=O)Nc1ccc(CC(NC(=O)OC(C)(C)C)C(=O)NCC(=O)OCc2ccccc2)cc1 (stereo not given),-38.5%,-4.5%,-1.6%,8.85%,10%,-12.1
CC(=O)OC(OC(C)=O)c1ccccc1,24.2%,12.2%,-3.4%,16%,5%,11.7
C=CC(=O)NC12CC3CC(CC(C3)C1)C2,-4.45%,-0.3%,-8.1%,-23.9%,-15.6%,0.05
c1ccc(-c2cn(-c3ccccc3)nn2)cc1,-1%,-4.5%,-13.7%,-22.9%,-28.8%,0.6
CC1(C)OC2COC(OCc3ccccc3)C(OCc3ccccc3)C2O1 (stereo not given),17.4%,8.1%,26.8%,7.35%,-8.7%,19
O=C(Sc1ccc(Br)cc1)c1ccccc1,29.1%,24.2%,1.15%,13.2%,10.4%,1.25
CCOC(=O)C(Cc1c[nH]c2c(N(CCO)CCO)cccc12)(NC(C)=O)C(=O)OCC,-0.45%,-17.2%,16%,21.7%,-5.55%,9.95
CC1(C)OCC(N)[C@@H](O)CO1 (stereo not given in full),5%,12.9%,13.3%,-26.2%,3.5%,-0.65
O=P(CSCCO)(c1ccccc1)c1ccccc1,-23.6%,-21.9%,-13.4%,-6.3%,-11.9%,-36.7
